Screening results as filed in PubChem.
HEK293 tox: Cytotoxic Profiling in HEK 293 Cell Line of Diverse Libraries Using Quantitative High-Throughput Screening; HEK 293 viability, ATP luminescence (CellTiter-Glo), 48-72 h; Potency, µM (highest dose often 115 µM), for the others: at the highest dose activity change, negative = cytotoxicity, actives largely listed as inhibitors; AID 1345083, 2018; 94,000 tested, 6.6% active; note: % is set by controls: 0 for no effect and ±100 for the full control effect; nearly all actives have a fitted effect of over 60% in size
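qHTS cytotoxicity; HEK 293, 250 cells/well; compound pinned; 48 or 72 hr, 37 degree Celsius, 5% CO2, 95% humidity; CellTiter-Glo, 10 min RT; luminescence (ATP).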
NPR1 antag: Natriuretic polypeptide receptor (hNpr1) antagonism - Primary qHTS; AID 1347048, 2019; Potency, µM (top dose mostly 46.3 µM), for the others: at the highest dose activity change, negative = inhibition, most hits filed as inhibitors; 76,000 tested, 1.6% active; HEK293 hNpr1 GloSensor cGMP, ANP-stimulated luminescence; Atrial natriuretic peptide receptor 1 (Homo sapiens), P16066; calls by dose curve; note: % is set by controls: 0 for no effect and ±100 for the full control effect; nearly all actives have a fitted effect of over 60% in size
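Compound pre-incubated 30 min at room temperature on GloSensor-loaded HEK293 cells stably carrying hNpr1 and the pGS-40F cGMP biosensor. Stimulation uses hNppA at 0.1 nM final; luminescence is taken at baseline and 20 min post-agonist.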
FLuc inh: Firefly luciferase inhibition profiling of diverse chemical library using quantitative high-throughput screening; AID 1347043, 2019; Luciferin 4-monooxygenase (Photinus pyralis), P08659; Potency, µM (highest dose often 115 µM), hits mostly inhibitors; purified P. pyralis luciferase, luminescence, biochemical; 76,000 tested, 2.5% active; note: % is set by controls: 0 for no effect and ±100 for the full control effect; nearly all actives have a fitted effect of over 65% in size
Target sequence (P08659 whole entry, looked up): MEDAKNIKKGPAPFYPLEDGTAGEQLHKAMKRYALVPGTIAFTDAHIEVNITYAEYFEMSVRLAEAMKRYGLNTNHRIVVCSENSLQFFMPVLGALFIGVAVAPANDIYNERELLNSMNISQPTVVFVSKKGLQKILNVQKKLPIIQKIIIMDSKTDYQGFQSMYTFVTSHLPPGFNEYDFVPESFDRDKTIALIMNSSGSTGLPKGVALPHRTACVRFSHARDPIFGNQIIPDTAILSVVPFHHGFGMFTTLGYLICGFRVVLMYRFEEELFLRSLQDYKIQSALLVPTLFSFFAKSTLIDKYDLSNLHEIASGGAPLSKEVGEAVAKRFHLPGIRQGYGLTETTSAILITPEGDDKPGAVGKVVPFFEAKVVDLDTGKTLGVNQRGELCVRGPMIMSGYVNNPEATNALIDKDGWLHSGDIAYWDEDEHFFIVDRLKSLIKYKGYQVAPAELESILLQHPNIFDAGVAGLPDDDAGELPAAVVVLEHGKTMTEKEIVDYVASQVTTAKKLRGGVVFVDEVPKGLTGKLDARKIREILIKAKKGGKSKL
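Purified 10nM P. pyralis luciferase with 10uM D-luciferin and 10uM ATP in 50mM Tris acetate pH 7.5, 10mM Mg acetate, 0.01% Tween-20, 0.05% BSA. qHTS titration; luminescence read by CCD imager.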
NIH3T3 tox: Cytotoxic Profiling in NIH 3T3 Cell Line of Diverse Libraries Using Quantitative High-Throughput Screening. 94,000 tested, 4.3% active. NIH 3T3 viability, CellTiter-Glo ATP luminescence, 48-72 h. AID 1345082, 2018. Potency, µM (series often up to 96.7 µM), inactives show at the top dose activity change, negative = cytotoxicity, hits mostly inhibitors; note: % is set by controls: 0 for no effect and ±100 for the full control effect; nearly all actives have a fitted effect of over 55% in size
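Viability of NIH 3T3 cells after 48 or 72 hr compound treatment at 37 °C was assessed by CellTiter-Glo, with luminescence imaged following a 10 min room-temperature step.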
GPT2 inh: Primary qHTS assay for inhibitors of Glutamate pyruvate transaminase 2 (GPT2). Alanine aminotransferase 2 (Homo sapiens), Q8TD30. Recombinant GPT2, coupled pyruvate oxidase/HRP Amplex Red fluorescence. Potency, µM (top dose mostly 57.7 µM), for the others: at the top dose activity change, negative = inhibition, hits mostly inhibitors. 100,000 tested, 0.25% active; note: % is set by controls: 0 for no effect and ±100 for the full control effect; nearly all actives have a fitted effect of over 60% in size
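Fluorescence read-out: pyruvate from GPT2 turnover coupled to pyruvate oxidase, HRP and Amplex Red (0.2mM ThPP, 0.2U/mL PO and HRP, 50uM Amplex final). Substrates 250uM a-KG, 2mM L-alanine; enzyme 10ng/uL; 30 min RT.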
Npr1 antag conf: Natriuretic polypeptide receptor (hNpr1) antagonism - Confirmation; HEK293 hNpr1 cGMP GloSensor luminescence, ANP-stimulated; shares compounds with NPR1 antag; AID 1347044, 2019; 1,400 tested, 76% active; Potency, µM (highest dose often 57.6 µM), for inactives: top-dose activity change, negative = inhibition, usual class: inhibitors; calls by dose curve; note: nearly all actives have a fitted effect of over 70% in size
NPR2 antag: Natriuretic polypeptide receptor (hNpr2) antagonism - Subtype selectivity assay | 1,400 tested, 67% active | Potency, µM (series often up to 57.6 µM), for inactives: at the top dose activity change, negative = inhibition, hits mostly inhibitors | HEK293 hNpr2 GloSensor cGMP luminescence, CNP-stimulated | shares compounds with NPR1 antag | AID 1347046, 2019; calls by dose curve; note: nearly all actives have a fitted effect of over 70% in size
FLuc counter: Natriuretic polypeptide receptor (hNpr1) antagonism - Confirmation firefly luciferase (FLuc) inhibition counterscreen; shares compounds with NPR1 antag; purified FLuc enzyme, luminescence, Km substrate; Potency, µM (top dose mostly 57.6 µM), for inactives: top-dose activity change, negative = inhibition, usual class: inhibitors; 1,400 tested, 0.7% active; note: 0% is about no effect
GloSensor ctrl: Natriuretic polypeptide receptor (hNpr1) antagonism - Counterscreen GloSensor control cell line; Potency, µM (top dose mostly 57.6 µM), without a hit: top-dose activity change, negative = inhibition, hits mostly inhibitors; HEK293 GloSensor cGMP, SNP-stimulated, luminescence; AID 1347051, 2019; 1,400 tested, 69% active; shares compounds with NPR1 antag; calls by dose curve; note: % is set by controls: 0 for no effect and ±100 for the full control effect; nearly all actives have a fitted effect of over 70% in size
Active calls of the source: *; i = inactive; ? = inconclusive; . = no result shown; [ ] = remark or other dose. Rows were chosen to be rich in hits. Some 10% of all compounds tested hit in one or more screens of this group. Unless noted, calls come from the whole dose curve; as a rule, active = well fitted curve in the direction sought with a large enough effect; inconclusive = small, poorly fitted or top-dose-only effect, or another doubt; inactive = no such curve, though single readings can be large; an effect the other way counts as inactive or inconclusive. Potency is the fitted concentration of half-maximal effect.

SMILES	HEK293 tox	NPR1 antag	FLuc inh	NIH3T3 tox	GPT2 inh	Npr1 antag conf	NPR2 antag	FLuc counter	GloSensor ctrl
O=C(NC1CCCCC1)[C@@H]1C[C@@H](O)CN1C1CCN(C(=O)c2cc(F)ccc2F)CC1	i	2%	i	i	-25%	.	.	.	.
O=C(CN1C(=O)NC(c2ccc(Cl)cc2)C2=C1COC2=O)Nc1ccc(Br)cc1F (stereo unspecified)	35µM*	?	i	28µM*	i	24µM*	?	-1%	27µM*
O=C(COc1ccc(F)cc1)N1CC(Oc2ccc(-c3nc(-c4ccccc4)no3)cc2)C1	?	-3%	?	-15%	i	.	.	.	.
Cc1ccccc1C(=O)N1CCC(n2cc(-c3nc(-c4ccccc4)no3)nn2)CC1	?	-26%	i	-22%	i	.	.	.	.
CCn1cc(CN2CC(Oc3ccc(-c4noc(-c5ccncc5)n4)cc3)C2)cn1	?	-30%	i	?	i	.	.	.	.
Cc1cccc(-c2nc(Cn3c(-c4ccc(F)cc4)nc(C)c(CCO)c3=O)c(C)o2)c1	i	4%	i	3%	i	.	.	.	.
Cc1nc2cccnc2n1CC1CCCN(S(=O)(=O)c2ccc3c(c2)CCCC3)C1 (stereo unspecified)	?	?	i	?	i	.	.	.	.
O=C(c1cc(F)cc(F)c1)N1CCC(N2CC3CC(C2)[C@H]2CCCC(=O)N2C3)CC1 (stereo partly specified)	-1%	-1%	i	i	1%	.	.	.	.
N#Cc1cccc(CN2CCCCCNC(=O)[C@@H]3CCC[C@@H]32)c1	-21%	-3%	i	-24%	-16%	.	.	.	.
O=C(CCC1CCN(C(=O)c2ccoc2)CC1)N1CCC(Cc2ccccc2)CC1	?	-22%	i	?	i	?	-27%	-16%	?
O=C(Nc1cccc(C(F)(F)F)c1)c1nc2c(o1)CCN(Cc1ccccc1F)CC2	63µM*	?	i	50µM*	-24%[88.5 µM]	?	?	-27%[86.2 µM]	?
Cc1ccccc1CC(=O)N1CCN(C(=O)c2nnn3c2COC(c2ccc(Cl)cc2)C3)CC1 (stereo unspecified)	28µM*	14µM*	i	35µM*	2%	19µM*	22µM*	4%	19µM*
O=C1NCc2ccccc2CC12CCCN2Cc1ccc(Br)cc1 (stereo unspecified)	?	.	.	?	i	-21%	-25%	2%	2%
Cc1ccc(CNC(=O)c2cccc3c2CCN3C(=O)c2ccc(F)cc2)o1	?	-9%	i	-14%	i	.	.	.	.
O=C(c1ccc(F)cc1)N1CCC2(CC1)CC(N(Cc1ccc(F)cc1)C1CC1)CCO2 (stereo unspecified)	?	?	i	?	i	?	?	5%	?
CCNC(=O)N1CCOc2ccc(CCC(=O)Nc3ccc(C)cc3)cc2C1	?	11µM*	i	?	1%	15µM*	19µM*	-15%	12µM*
CN1c2cc(C(=O)N3CCN(c4ccc(Cl)cc4)CC3)ccc2C(=O)N2CCCCC21 (stereo unspecified)	?	?	i	-28%	i	.	.	.	.
COc1ccc(C(=O)N[C@@H]2C=C[C@@H](c3c(C)nn(-c4ccccc4)c3C)C2)cc1	?	-8%[70.6 µM]	i	?	-16%[88.5 µM]	.	.	.	.
Cc1ccccc1CN1C[C@H](O)C[C@H]1c1nc(-c2ccncc2)no1	?	2%[70.6 µM]	i	?	-2%[88.5 µM]	.	.	.	.
O=C(C1CCCCC1)N1CCN2CCS(=O)(=O)N(C3CC3)C(=O)C2C1 (stereo unspecified)	-25%	.	.	-39%	?	.	.	.	.
COc1ccc(Cn2c(=O)c(C(=O)NCc3cccc(F)c3)nc3cccnc32)cc1	?	.	.	?	i	.	.	.	.
O=C(CCc1nc2ccccc2s1)N1CCC(Cc2noc(-c3ccc(F)cc3)n2)C1 (stereo unspecified)	40µM*	11µM*	i	?	i	22µM*	22µM*	-8%	22µM*
COc1cccc(-c2noc(CC3CCN(C(=O)c4ccc(N(C)C)cc4)CC3)n2)c1	?	10µM*	i	-17%	0%	14µM*	15µM*	-18%	11µM*
COc1cccc(CC(=O)NC2CCN(c3cc(-c4ccc(Cl)cc4)[nH]n3)CC2)c1	-30%	?	i	-24%	i	?	?	-3%	?
O=C(c1ccc(C(F)(F)F)cc1)N1CCC2(CNc3ccccc3[S+](=O)([O-])N2)C1 (stereo unspecified)	?	?	i	?	i	22µM*	?	-2%	17µM*
CS(=O)(=O)N(Cc1ccccn1)C1CN(C(=O)c2ccoc2)C1	-1%	.	.	-2%	?	.	.	.	.
O=C(NCCc1ccccc1)C1CCN(c2ccnc3ccnn23)CC1	?	.	.	?	1%[88.5 µM]	.	.	.	.
COCCN1C(=O)c2ccccc2C(C(=O)Nc2cc(Cl)ccc2OC)C12CCCC2 (stereo unspecified)	?	?	i	-22%	i	14µM*	8.6µM*	5%	11%
